ULK1 primary: blocks human autophagy kinase ULK1; inhibition, % at 5.96 µM; 30,000 tested, 1.9% active; AID 1259251; O75385; AlphaScreen Atg13 phosphorylation by ULK1, luminescence; in the data active = inhibition above about 43%
ASK1 primary: inhibitors of human ASK1 kinase. AlphaScreen MKK6 phosphorylation by ASK1, luminescence. inhibition, % at 7.44 µM. 22,000 tested, 0.99% active; in the data active = inhibition above about 35%
AlphaScreen intf: AlphaScreen optical interference dose response, ASK1 counter-screen; shares compounds with ASK1 primary; 220 tested, 20% active; AID 1159604; IC50, µM; AlphaScreen TruHits beads, signal interference counterscreen;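 active = IC50 of 10 µM or lower in the counterscreen; inactive = IC50 above 10 µM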;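 also: loss of AlphaScreen light from TruHits beads alone with no ASK1 enzyme present; potency of signal reduction so a low IC50 flags an assay artifact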
Numbers stand for hits; i = inactive; nt = no result shown. Most compounds without a hit are left out; they make up all but 2.4% or so of the library.

SMILES	ULK1 primary	ASK1 primary	others
COc1ccc(CCNc2nc(N3CCN(Cc4ccc5c(c4)OCO5)CC3)nc3c2ncn3C2CCCCC2)cc1	i	47.6	AlphaScreen intf=i
CC(C)n1cnc2c(Nc3ccc4c(c3)OCO4)nc(Nc3ccc(N4CCOCC4)cc3)nc21	i	36.1	AlphaScreen intf=i
Cc1noc(C)c1-c1nc(Nc2ccccc2)c2ncn(C3CCCCC3)c2n1	i	i
Cc1noc(C)c1-c1nc(Nc2ccc(N3CCOCC3)cc2)c2ncn(C3CCCCC3)c2n1	50	i
COc1ccc(-c2nc(C)cc(Nc3ccc(N4CCOCC4)cc3)n2)cc1	i	49.8	AlphaScreen intf=i
Cc1cnc(-c2ccc(C(=O)N3CCN(C)CC3)cc2)nc1Nc1ccc(N2CCOCC2)cc1	i	i
Cn1nccc1Nc1ccc(-n2cc(CC(=O)Nc3ccc(N4CCOCC4)cc3)c3ccccc32)nn1	49	i
CC(C)n1cnc2c(Nc3ccc(N4CCOCC4)cc3)nc(NCc3cccnc3)nc21	47	i
CC(=O)Nc1ccc(Nc2nc(NCc3ccc4c(c3)OCO4)nc3c2ncn3Cc2ccc(C(F)(F)F)cc2)cc1	i	i
O=C(NC1CC1)c1ccc2cncc(-c3ccsc3)c2n1	i	nt
O=C(N/N=C/c1ccc2c(c1)OCO2)c1ccc([N+](=O)[O-])cc1	i	nt
Cc1cc(NCc2nc3ccccc3[nH]2)nc(-c2c(C)noc2C)n1	i	i
Cc1cc(Nc2ccc(N3CCOCC3)cc2)nc(Nc2ccncc2)n1	i	i
COc1cc(Nc2nc(-c3cccc(N)c3)nc3c2ncn3C(C)C)cc(OC)c1OC	i	i
Cn1c(Nc2nc(NCCOc3ccccc3)c3ncn(C4CCCCC4)c3n2)nc2ccccc21	52	i
CC(C)n1cnc2c(Nc3ccc4c(c3)OCO4)nc(N3CCN(Cc4ccc5c(c4)OCO5)CC3)nc21	i	i
COc1ccc(CCNc2nc(Nc3nc4ccccc4n3C)nc3c2ncn3C2CCCCC2)cc1	i	i
c1ccc(CN2CCC(Nc3ncnc4nc(Nc5cnccn5)[nH]c34)CC2)cc1	i	i
CC(=O)Nc1ccc(Nc2nc(NCc3cccnc3)nc3c2ncn3-c2ccccc2)cc1	i	i
Nc1nc(N2CCCC2CO)nc2c1ncn2CCN1CCCC1=O (configuration not stated)	i	i
CC(=O)N1CCC(Nc2ncc3cccc(-c4ccc(C)nc4)c3n2)CC1	i	i
O=C(NCCO)C1CCN(c2ccc(Nc3ccc(C(F)(F)F)cc3)nn2)CC1	46	i
CC(C)n1c(N2CCCC2CO)nc2c(NCCCN3CCCC3=O)ncnc21 (configuration not stated)	i	i
CC(C)n1cnc2c(Nc3ccc(N4CCOCC4)cc3)nc(N3CCN(Cc4ccc5c(c4)OCO5)CC3)nc21	i	40.7	AlphaScreen intf=i
O=C(Cc1cn(-c2ccc(Nc3ccc(N4CCOCC4)cc3)nn2)c2ccccc12)Nc1ccccc1	i	i
SMILES	ULK1 primary	ASK1 primary	others
COc1cc(Nc2nc(Nc3ccc(NC(C)=O)cc3)c3ncn(C(C)C)c3n2)cc(OC)c1OC	i	i
Cc1cc(O)c2c(c1)Cc1cccc(O)c1C2=O	44	nt
FC(F)(F)c1cccc(CNc2nc(Nc3ccc(N4CCOCC4)cc3)nc3c2ncn3C2CCCCC2)c1	i	i
CC(C)n1cnc2c(NCCO)nc(NCCN3CCOCC3)nc21	i	i
CC(=O)Nc1ccc(Nc2nc(N3CCOCC3)nc3c2ncn3C(C)C)cc1	i	i
Cn1nccc1Nc1nc(NCCOc2ccccc2)c2ncn(CCN3CCCC3=O)c2n1	i	i
Oc1ccc(CCNc2nc(N3CCN(Cc4ccc5c(c4)OCO5)CC3)nc3c2ncn3-c2ccsc2)cc1	i	37.9	AlphaScreen intf=i
CC(=O)Nc1ccc(Nc2nc(-c3ccc(C(N)=O)cc3)nc3c2ncn3C(C)C)cc1	74.9	i
O=C(NCCO)c1cnc(Nc2ccc(C(F)(F)F)cc2)s1	i	i
O=C(Nc1ccc(N2CCOCC2)cc1)C1CCN(c2ccc(Nc3ccc(C(F)(F)F)cc3)nn2)CC1	i	i
CC(=O)N[C@H](Cc1ccc(Cl)cc1)c1nc2ncc(-c3ccncc3)cc2[nH]1	i	i
Cc1cc(Nc2ccccc2)nc(-c2ccc(C(=O)N3CCN(C)CC3)cc2)n1	i	i
Cc1nc(C)n(-c2ccc(Nc3cc(-n4cc(C)c(Nc5ccccc5)n4)ccn3)cc2)n1	i	i
c1ccc2c(c1)OC[C@H](c1nc3ccc(-c4cn[nH]c4)cc3[nH]1)O2	i	i
COc1ccc2c(c1)CC(C(=O)Nc1ccc(-c3cn[nH]c3)cc1OCCN(Cc1ccccc1)Cc1ccccc1)CO2 (configuration not stated)	i	41.3	AlphaScreen intf=i
COc1ccc(CCNc2nc(NC3CCN(Cc4ccccc4)CC3)nc3c2ncn3C2CCCCC2)cc1	i	43.4	AlphaScreen intf=i
